Measured values: PubChem BioAssay
Calls of active or inactive are those of the source. Unless noted, how the calls were made is not given here.

Tests used:
[1] = resazurin metabolic signal in HepG2 cells – cell-based, resazurin fluorescence, 24 h, PK04 Diversity Set, profiling panel (AID 1172); settings: HepG2 viability, higher = more signal
[2] = budding yeast growth changes without added modifier – OD600, strain BY4716, 24 h, basal condition, primary screen (AID 1173); settings: S. cerevisiae BY4716 growth, OD600, 24 h; higher = more signal, called active from +8 up or from −8 down
[3] = viability profiling in MM1S myeloma cells – cell-based, resazurin fluorescence, basal, 24 h, PK04 Diversity Set, profiling panel (AID 1174); settings: higher = more signal, called active from +8 up or from −8 down;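 further: MM1S multiple myeloma cell line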
[4] = target: Dihydroorotate dehydrogenase (quinone), mitochondrial (Plasmodium falciparum (isolate 3D7)) (UniProt Q08210); experiment: inhibition of P. falciparum DHODH – biochemical, C-terminal His tag, absorbance 600 nm, primary screen (AID 1175); settings: PfDHODH enzyme, DCIP absorbance 600 nm; higher = more signal, called active from +8 up or from −8 down;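 further: recombinant parasite enzyme with a five histidine tag at its C terminus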
[5] = inhibition of PAO1 biofilm formation – strain PAO1, LB-PBS medium, absorbance 600 nm, primary screen (AID 1176); settings: P. aeruginosa PAO1 growth/biofilm, A600, 12 h; higher = more signal
[6] = growth modulation of vineyard yeast isolate – strain RM11-1a, OD600, basal, 24 h, primary screen (AID 1177);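 further: cultures grown under basal conditions with no added stressor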; settings: S. cerevisiae RM11-1a growth, OD600, 24 h; higher = more signal, called active from +8 up or from −8 down
[7] = growth of efflux-deficient E. coli DRC39 – strain DRC39, OD650, 24 h, E. coli filamentation inducers, primary screen (AID 1178);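 further: growth measured as culture turbidity by optical density at 650 nm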; settings: E. coli DRC39 acrAB, higher = more signal, called active from +8 up or from −8 down
[8] = growth of efflux-deficient E. coli DRC39 – strain DRC39, OD650, 48 h, E. coli filamentation inducers, primary screen (AID 1179);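 further: screen aims at cell division blockers that make cells filament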; settings: E. coli DRC39 delta-acrAB growth, higher = more signal, called active from +8 up or from −8 down
[9] = viability profiling in RPMI8226 myeloma cells – cell-based, resazurin fluorescence, basal, 24 h, PK04 Diversity Set, profiling panel (AID 1180); settings: higher = more signal;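 further: RPMI8826 multiple myeloma cell line at 5000 cells per well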
[10] = target: E3 ubiquitin-protein ligase XIAP (Homo sapiens) (UniProt P98170); experiment: small molecules binding XIAP protein – biophysical, small-molecule microarray, fluorescence 635 nm, primary screen (AID 1181); settings: higher = more signal;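 further: score merges 667 nm emission and signal to noise over triplicate slides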
[11] = tested on: XIP peptide (Xip251-270) binding; experiment: XIP fragment 251-270 binding compounds – biochemical, small-molecule microarray, fluorescence 635/667 nm, 0.1 µg/mL protein, primary screen (AID 1182); settings: fluorescent protein binding, 635 nm, higher = more signal, called active from +8 up or from −8 down
XIP peptide (Xip251-270) = experiment: compounds binding XIP fragment 251-270 – biochemical, small-molecule microarray, fluorescence 635/667 nm, 0.5 µg/mL protein, primary screen (AID 1183); settings: fluorescence 635 nm, higher = more signal
[12] = blood-stage malaria parasite viability loss – strain 3D7, DAPI fluorescence, 100 nL, primary screen (AID 1184);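 further: parasites grown inside human red blood cells in medium with human serum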; settings: P. falciparum 3D7 growth, 3 d, higher = more signal
[13] = target: Homeobox protein Hox-A13 (Mus musculus) (UniProt Q62424); experiment: disruptors of Hoxa13 oligonucleotide interaction – biochemical, fluorescence polarization, labeled oligonucleotide, primary screen (AID 1185); settings: Hoxa13:DNA binding, 15 min, higher = more signal, called active from +8 up or from −8 down
[14] = blockers of DNA damage checkpoint Chk1 activation – imaging, HeLa, hydroxyurea, phospho-Chk1 antibody, percent positive cells, primary screen (AID 1186); settings: hydroxyurea-induced phospho-Chk1 immunofluorescence imaging, higher = more signal
[15] = blockers of DNA damage checkpoint Chk1 activation – imaging, HeLa, hydroxyurea, phospho-Chk1 nuclear intensity, primary screen (AID 1187); settings: hydroxyurea-induced phospho-Chk1 immunofluorescence imaging, higher = more signal

Sequence of Homeobox protein Hox-A13 (Mus musculus) (Q62424 whole entry, looked up): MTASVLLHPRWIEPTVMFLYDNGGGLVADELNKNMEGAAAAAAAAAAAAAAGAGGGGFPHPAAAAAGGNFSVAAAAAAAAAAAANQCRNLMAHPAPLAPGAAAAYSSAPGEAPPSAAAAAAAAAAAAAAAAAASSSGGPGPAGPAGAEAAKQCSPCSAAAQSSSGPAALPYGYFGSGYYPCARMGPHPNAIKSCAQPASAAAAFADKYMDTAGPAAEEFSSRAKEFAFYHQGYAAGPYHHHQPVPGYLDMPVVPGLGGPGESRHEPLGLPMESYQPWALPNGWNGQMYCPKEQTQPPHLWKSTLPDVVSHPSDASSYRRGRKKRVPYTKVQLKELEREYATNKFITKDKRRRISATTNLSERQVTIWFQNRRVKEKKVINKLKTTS
Sequence of Dihydroorotate dehydrogenase (quinone), mitochondrial (Plasmodium falciparum (isolate 3D7)) (Q08210 whole entry, looked up): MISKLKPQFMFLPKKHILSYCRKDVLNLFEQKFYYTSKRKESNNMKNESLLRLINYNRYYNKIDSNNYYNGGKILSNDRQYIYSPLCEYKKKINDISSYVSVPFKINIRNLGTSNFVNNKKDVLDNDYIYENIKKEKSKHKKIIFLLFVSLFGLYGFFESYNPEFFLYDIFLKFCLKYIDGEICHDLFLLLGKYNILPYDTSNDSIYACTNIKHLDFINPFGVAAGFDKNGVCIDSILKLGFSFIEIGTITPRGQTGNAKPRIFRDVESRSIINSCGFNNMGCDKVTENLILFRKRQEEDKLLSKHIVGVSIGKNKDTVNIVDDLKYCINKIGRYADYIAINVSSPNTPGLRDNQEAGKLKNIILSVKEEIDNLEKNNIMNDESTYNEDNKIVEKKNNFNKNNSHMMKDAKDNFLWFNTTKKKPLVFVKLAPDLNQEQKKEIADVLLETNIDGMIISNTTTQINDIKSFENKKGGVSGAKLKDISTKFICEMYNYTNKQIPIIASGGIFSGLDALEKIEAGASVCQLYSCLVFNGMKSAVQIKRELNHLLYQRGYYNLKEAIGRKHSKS
Sequence of E3 ubiquitin-protein ligase XIAP (Homo sapiens) (P98170 whole entry, looked up, the tested form may be a part): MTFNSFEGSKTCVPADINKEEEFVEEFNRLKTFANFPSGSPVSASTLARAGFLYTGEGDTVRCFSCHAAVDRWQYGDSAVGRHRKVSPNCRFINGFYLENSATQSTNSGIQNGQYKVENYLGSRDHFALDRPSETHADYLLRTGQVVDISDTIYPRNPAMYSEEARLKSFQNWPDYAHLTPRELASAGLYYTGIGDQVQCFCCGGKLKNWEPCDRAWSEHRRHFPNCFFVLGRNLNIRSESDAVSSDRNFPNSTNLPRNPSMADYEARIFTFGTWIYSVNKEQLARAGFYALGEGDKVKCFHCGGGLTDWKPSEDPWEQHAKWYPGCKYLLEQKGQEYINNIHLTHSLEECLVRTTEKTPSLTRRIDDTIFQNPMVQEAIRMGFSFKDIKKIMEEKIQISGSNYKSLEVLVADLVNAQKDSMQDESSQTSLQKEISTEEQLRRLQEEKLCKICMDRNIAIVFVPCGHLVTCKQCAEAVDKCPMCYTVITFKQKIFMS

| SMILES | z-score [1] | z-score [2] | z-score [3] | composite z-score [4] | z-score [5] | z-score [6] | z-score [7] | z-score [8] | z-score [9] | composite z-score [10] | composite z-score [11] | composite z-score (XIP peptide (Xip251-270)) | z-score [12] | z-score [13] | z-score [14] | z-score [15] |
| --- | --- | --- | --- | --- | --- | --- | --- | --- | --- | --- | --- | --- | --- | --- | --- | --- |
| Cc1ccc(F)cc1S(=O)(=O)N[C@@H]1CCN(Cc2ccc(Oc3ccccc3)cc2)C1 | -0.971 | -17.3 (active) | -0.627 (inactive) | 0.255 (inactive) | -0.177 (inactive) | -9.2 (active) | -5.2 (inactive) | -4.66 (inactive) | -0.942 | -0.13 | 0.401 (inactive) | -0.0723 | -0.954 | -5.64 (inactive) | 0.659 (inactive) | 0.735 (inactive) |
| O=C1NC(=O)C2C1C=CC(C(O)c1ccc3c(c1)OCO3)N2Nc1ccccn1 (centres undefined) | -0.861 | -0.117 (inactive) | -0.854 (inactive) | 0.315 (inactive) | 1.89 (inactive) | -0.86 (inactive) | 0.812 (inactive) | 1.3 (inactive) | -0.431 | 0.0185 | 0.307 (inactive) | 0.247 | 0.453 | -1.69 (inactive) | 0.095 (inactive) | 0.14 (inactive) |
| O=c1cccc(-c2cccc(Cl)c2)o1 | -0.381 | -8.75 (active) | 0.149 (inactive) | -0.0422 (inactive) | -0.377 (inactive) | -0.401 (inactive) | 0.304 (inactive) | -0.326 (inactive) | -0.4 | -0.0052 | 0.165 (inactive) | 0.108 | 0.204 | -0.814 (inactive) | 0.0366 (inactive) | -0.411 (inactive) |
| C=CCN1C(=O)[C@@]2(O[C@@H](CCO)[C@H]([Si](C)(C)c3ccc(OC)cc3)[C@H]2C)c2cc(N3C(=O)c4ccccc4Oc4ccccc43)ccc21 | -6.08 | -0.0065 (inactive) | -8.62 (active) | 0.614 (inactive) | 1.95 (inactive) | 3.35 (inactive) | 2.24 (inactive) | 1.9 (inactive) | -6.24 | -0.172 | 0.227 (inactive) | 0.536 | -2.52 | -4.25 (inactive) | -0.948 (inactive) | -0.004 (inactive) |
| COCCOC(=O)N1C(=O)[C@@]2(c3cc(C#CCC(C(=O)OC)C(=O)OC)ccc31)[C@H](c1ccc(OCCO)cc1)N1[C@H](c3ccccc3)[C@H](c3ccccc3)OC(=O)[C@H]1[C@@H]2C(=O)N1CCN(c2ncccn2)CC1 | 1.27 | 0.588 (inactive) | -0.199 (inactive) | 1.35 (inactive) | 2.06 (inactive) | 1.82 (inactive) | 0.362 (inactive) | -0.108 (inactive) | 0.262 | -0.22 | 1.42 (inactive) | 0.824 | -2.25 | 2.08 (inactive) | -0.163 (inactive) | -0.0755 (inactive) |
| C=CCOC(=O)[C@H]1[C@@H]2C(=O)O[C@@H](c3ccccc3)[C@@H](c3ccccc3)N2[C@@H](c2ccc(OCCOC(=O)[C@H]3C[C@H]4C(=O)N[C@@H](Cc5ccccc5)C(=O)N4[C@H]3c3cccc(OCCO)c3)cc2)[C@]12C(=O)Nc1ccc(I)cc12 | 0.169 | 1.42 (inactive) | -0.446 (inactive) | 0.64 (inactive) | 2.17 (inactive) | 1.04 (inactive) | -0.0281 (inactive) | 0.0436 (inactive) | 0.0282 | -0.105 | 0.893 (inactive) | 0.464 | -1.65 | 0.643 (inactive) | 0.27 (inactive) | -0.0401 (inactive) |
| CC(C)CCC[C@@H](C)[C@H]1CC[C@@]2(C)C3=C(CC[C@]12C)[C@@]1(C)CC[C@H](OC(=O)c2ccc(Br)cc2)C(C)(C)C1CC3 (some centres undefined) | 1.05 | -0.149 (inactive) | 0.345 (inactive) | -1.4 (inactive) | 0.0694 (inactive) | -1.7 (inactive) | 0.998 (inactive) | 1.07 (inactive) | 0.766 | 0.0223 | -0.349 (inactive) | -0.198 | 0.665 | -0.708 (inactive) | 0.0833 (inactive) | 0.377 (inactive) |
| NCCCCCCNC(=O)[C@H]1C[C@H]2C(=O)N[C@@H](Cc3ccccc3)C(=O)N2[C@H]1c1ccc(O)cc1 | 0.614 | -0.68 (inactive) | 1.58 (inactive) | -1.32 (inactive) | 0.118 (inactive) | -1.27 (inactive) | 0.279 (inactive) | 0.04 (inactive) | 1.27 | -0.0826 | -0.342 (inactive) | 0.623 | 0.171 | -3.5 (inactive) | -0.174 (inactive) | 0.592 (inactive) |
| CCOC(=O)[C@@H]1[C@@H]2C(=O)N(CC)C(=O)[C@@H]2C[C@@H]1Sc1ccccc1 | 0.0632 | -0.325 (inactive) | -0.33 (inactive) | 0.917 (inactive) | 0.257 (inactive) | 0.866 (inactive) | -0.638 (inactive) | -0.894 (inactive) | -0.458 | -0.127 | -0.266 (inactive) | 0.313 | -0.555 | -4.73 (inactive) | 0.899 (inactive) | 0.647 (inactive) |
